The supplement of paper PMC8975748
Where a name gives a salt, the structure may show the parent alone. ± gives the standard deviation of the averaged measurements.

Test system: Saccharomyces cerevisiae BY4741 SeMeCo community
Assay: mean cell size (pixel area) (pixels); higher = larger cells
Settings: 10 µM; 24 h; SM minimal medium
Method in brief: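 Drug was acoustically predosed into 384-well plates to a final 10 µM in SM medium, and each well received 70 µl of Saccharomyces cerevisiae BY4741 diluted to OD600 = 0.3 from an overnight preculture at OD600 = 1.0. This four-plasmid fluorescent community carries one fluorescent marker per plasmid, and each plasmid complements one auxotrophy. After 24 h, the cells were fixed with paraformaldehyde and imaged by automated confocal microscopy, and Harmony analysis yielded mean cell pixel area per well. Each value is averaged over 3 replicates. Same SeMeCo high-content imaging drug screen: Selleck FDA-approved drugs at 10 µM, 24 h in SM medium, 384-well plates, 3 replicates.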

| Structure (SMILES) | mean cell size |
| --- | --- |
| CC(=O)c1c(O)cc(C)oc1=O [Sodium dehydroacetate] | 12.3 ± 0.038 |
| CN1[C@@H]2C[C@@H](OC(=O)[C@H](CO)c3ccccc3)C[C@H]1[C@@H]1O[C@@H]12 [Scopolamine HBr] | 12.5 ± 0.14 |
| CN(C)C(=O)Oc1cccc([N+](C)(C)C)c1 [Neostigmine Bromide] | 11.8 ± 0.15 |
| Cc1cc(C(C#N)c2ccc(Cl)cc2)c(Cl)cc1NC(=O)c1cc(I)cc(I)c1O (centres undefined) [Closantel] | 12.3 ± 0.27 |
| CN1[C@@H]2C[C@@H](OC(=O)[C@H](CO)c3ccccc3)C[C@H]1[C@@H]1O[C@@H]12 [Scopolamine HBr trihydrate] | 12.1 ± 0.18 |
| CN[C@@H]1[C@@H](O)[C@@H](O[C@@H]2[C@@H](O)[C@H](O[C@H]3O[C@H](CN)CC[C@H]3N)[C@@H](N)C[C@H]2N)OC[C@]1(C)O.CN[C@@H]1[C@@H](O)[C@@H](O[C@@H]2[C@@H](O)[C@H](O[C@H]3O[C@H]([C@@H](C)N)CC[C@H]3N)[C@@H](N)C[C@H]2N)OC[C@]1(C)O.CN[C@@H]1[C@@H](O)[C@@H](O[C@@H]2[C@@H](O)[C@H](O[C@H]3O[C@H]([C@@H](C)NC)CC[C@H]3N)[C@@H](N)C[C@H]2N)OC[C@]1(C)O [Gentamicin Sulfate] | 12.1 ± 0.15 |
| C=CCN1C[C@H](C(=O)N(CCCN(C)C)C(=O)NCC)C[C@@H]2c3cccc4[nH]cc(c34)C[C@H]21 [Cabergoline] | 12.2 ± 0.17 |
| N[C@@H]1C[C@H]1c1ccccc1 [Tranylcypromine (2-PCPA) HCl] | 12.3 ± 0.32 |
| CCC1=C[C@H]2CN3CCc4c([nH]c5ccccc45)[C@](C(=O)OC)(C2)[C@H]13 [Catharanthine] | 12.5 ± 0.19 |
| CCCCCCCCCCCCCCCC[n+]1ccccc1 [Cetylpyridinium Chloride] | 11.2 ± 0.14 |
| CC(=O)O[C@H]1C[C@@H]2CC[C@@H]3[C@H](CC[C@@]4(C)[C@H]3C[C@H]([N+]3(C)CCCCC3)[C@@H]4OC(C)=O)[C@@]2(C)C[C@@H]1[N+]1(C)CCCCC1 [Pancuronium dibromide] | 12.5 ± 0.19 |
| C[CH2][Hg][S]c1ccccc1C(=O)[O-].[Na+] [Thimerosal] | 12.3 ± 0.52 |
| CCN(CC)CCOC(=O)C(O)(c1ccccc1)c1ccccc1 [Benactyzine hydrochloride] | 12.4 ± 0.051 |
| NCCc1c[nH]c2ccc(O)cc12 [Serotonin HCl] | 12.2 ± 0.41 |
| Nc1nc(N)nc(NC2CC2)n1 [Cyromazine] | 12.46 ± 0.1 |
| CN1[C@@H]2CC[C@H]1C[C@@H](OC(=O)C(CO)c1ccccc1)C2 (some centres undefined) [Atropine sulfate monohydrate] | 12.26 ± 0.093 |
| C[N+]12CCC(CC1)C(OC(=O)C(O)(c1ccccc1)c1ccccc1)C2 (centres undefined) [Clidinium Bromide] | 12.4 ± 0.13 |

| Structure (SMILES) | mean cell size |
| --- | --- |
| NC(=O)CN1CCCC1=O [Piracetam] | 12.47 ± 0.028 |
| Cc1cc(O)ccc1Cl [Chlorocresol] | 12.6 ± 0.13 |
| C#C[C@]1(O)C=C[C@H]2[C@@H]3CCC4=CC(=O)CC[C@@H]4[C@H]3CC[C@@]21CC [Gestodene] | 12.5 ± 0.17 |
| CCOC(=O)Nc1ccc(NCc2ccc(F)cc2)cc1N [Retigabine] | 12.58 ± 0.12 |
| CC[C@@H](C(N)=O)N1CCCC1=O [Levetiracetam] | 12.5 ± 0.14 |
| N#Cc1nn(-c2c(Cl)cc(C(F)(F)F)cc2Cl)c(N)c1[S+]([O-])C(F)(F)F (centres undefined) [Fipronil] | 12.3 ± 0.2 |
| O=[N+]([O-])C(Br)(CO)CO [Bronopol] | 12.2 ± 0.43 |
| C[C@@H]1O[C@@H](O[C@H]2C[C@@H](O)[C@]3(CO)[C@H]4[C@H](O)C[C@]5(C)[C@@H](C6=CC(=O)OC6)CC[C@]5(O)[C@@H]4CC[C@]3(O)C2)[C@H](O)[C@H](O)[C@H]1O [Ouabain] | 12.3 ± 0.32 |
| Cc1cc(C(C#N)c2ccc(Cl)cc2)c(Cl)cc1NC(=O)c1cc(I)cc(I)c1O (centres undefined) [Closantel Sodium] | 12.2 ± 0.24 |
| CC[C@@]1(O)C(=O)OCc2c1cc1n(c2=O)Cc2cc3ccccc3nc2-1 [Camptothecin] | 12.3 ± 0.14 |
| CCN(C)C(=O)Oc1cccc([C@H](C)N(C)C)c1 [Rivastigmine] | 12.7 ± 0.17 |
| CC(C)N(CCC(C(N)=O)(c1ccccc1)c1ccccn1)C(C)C (centres undefined) [Disopyramide] | 12.27 ± 0.1 |
| CC(NC(C)(C)C)C(=O)c1cccc(Cl)c1 (centres undefined) [Amfebutamone (Bupropion) HCl] | 12.5 ± 0.13 |
| C[N+](C)(C)CCCCCCCCCC[N+](C)(C)C [Decamethonium Bromide] | 12.47 ± 0.097 |
| CC[N+](C)(CC)CCOC(=O)C(O)(c1ccccc1)c1ccccc1 [Methylbenactyzine Bromide] | 12.6 ± 0.34 |
| Oc1cc(Cl)ccc1Oc1ccc(Cl)cc1Cl [Triclosan] | 12.5 ± 0.31 |
| CC[C@H]1[C@@H]2C[C@H]3[C@@H]4N(C)c5ccccc5[C@]45C[C@@H]([C@@H]2[C@H]5O)N3[C@@H]1O [Ajmaline] | 12.1 ± 0.16 |
